Drawing on PubChem BioAssay (Tox21), this text covers Potency and outcome for 20 molecules.

Molecules are shown by their SMILES. Records with an inconclusive call do not appear. The source made the active and inactive calls. Unless noted, calls follow the shape of the dose curve; as a rule, active = well fitted curve in the direction sought with a large enough effect in the repeat runs; inconclusive = weak or mixed curves; inactive = no such curve, though single readings can be large; an effect the other way counts as inactive or inconclusive. Where a SMILES comes first, the peptide text is derived from it. [ ]: non-standard residue; d: D form. pGlu = O=C1CC[C@@H](C(=O)O)N1

A short description of assay [1]: qHTS assay to identify small molecule antagonists of the estrogen receptor alpha (ER-alpha) signaling pathway - cell viability counter screen (AID 743074; calls by dose curve;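 also: HEK293 cells carrying ER-alpha-UAS-bla reporter stimulated with 17beta-estradiol; nearly all actives have a fitted effect of over 45% in size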). On the technique in general: qHTS replaces the single test concentration by a dilution series.
The nature of assay [2]: qHTS assay to identify small molecule antagonists of the estrogen receptor alpha (ER-alpha) signaling pathway using the BG1 cell line - cell viability counter screen (AID 743081).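 Also: compound given together with 17beta-estradiol as the ER stimulus; series mostly up to about 70 µM; nearly all actives have a fitted effect of over 45% in size.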
The target of assay [3] is Aromatase (Homo sapiens) (UniProt P11511). Briefly: qHTS assay to identify aromatase inhibitors (AID 743083). Also: series mostly up to about 70 µM; nearly all actives have a fitted effect of over 55% in size.
The nature of assay [4]: qHTS assay to identify small molecule that activate the aryl hydrocarbon receptor (AhR) signaling pathway - cell viability counter screen (AID 743086).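 Also: HepG2 liver cells carrying the AhR DRE luciferase reporter; series mostly up to about 70 µM; nearly all actives have a fitted effect of over 45% in size.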 In short, it runs like this: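 HepG2-AhR-luc (HG2L7.5c1) cells, 4000/well, treated 24 h at 37 C with compound; viability measured as CellTiter-Fluor fluorescence after 30 min in the same wells as the luciferase read.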
Assay [5] deals with Peroxisome proliferator-activated receptor gamma (Homo sapiens) (UniProt P37231). The experiment in a line: qHTS assay to identify small molecule antagonists of the peroxisome proliferator-activated receptor gamma (PPARg) signaling pathway (AID 743191; calls by dose curve; also: series mostly up to about 63 µM; nearly all actives have a fitted effect of over 30% in size). In a few lines:
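GeneBLAzer PPARg UAS-bla HEK293H cells, 5 h post-plating, exposed to compounds 17 h at 37C. LiveBLAzer B/G FRET substrate added for 1 h at room temperature; beta-lactamase reporter read by fluorescence intensity.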

Assay [6] is described as follows: qHTS assay to identify small molecule antagonists of the peroxisome proliferator-activated receptor gamma (PPARg) signaling pathway - cell viability counter screen (AID 743194). Also: nearly all actives have a fitted effect of over 55% in size. In short, it runs like this:
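Cytotoxicity counter screen in PPARg-bla HEK293H cells, same wells as reporter assay. Compounds plus 50 nM rosiglitazone (final) for 17 h at 37 C, then viability read by CellTiter-Glo luminescence.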

Assay [7] in a line: qHTS assay for small molecule agonists of the antioxidant response element (ARE) signaling pathway - cell viability counter screen (AID 743203; calls by dose curve; also: nearly all actives have a fitted effect of over 55% in size). In short, it runs like this: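 Luminescence read-out (CellTiter-Glo, 30 min at room temperature) measured cell viability in the same wells as the ARE beta-lactamase reporter. HepG2 ARE-bla cells were treated with compounds for 16 hrs at 37C/5% CO2.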

A short description of assay [8]: qHTS assay for small molecule activators of the heat shock response signaling pathway - cell viability counter screen (AID 743209). Also: nearly all actives have a fitted effect of over 50% in size. In a few lines:
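HSE-bla HeLa; 1500 cells/well; overnight 37 C, 5% CO2; compound 5 h 37 C; LiveBLAzer B/G substrate 2.5 h RT; CellTiter-Glo 30 min RT; luminescence.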

A short description of assay [9]: qHTS assay to identify small molecule agonists of the peroxisome proliferator-activated receptor delta (PPARd) signaling pathway - cell viability counter screen (AID 743211). Also: nearly all actives have a fitted effect of over 55% in size. In short, it runs like this:
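Tox21 library compounds, delivered in DMSO, were incubated 17 h with PPARd-bla HEK293H cells; cytotoxicity was taken from CellTiter-Glo luminescence read 30 min after reagent addition.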

A short description of assay [10]: qHTS assay for small molecule agonists of the antioxidant response element (ARE) signaling pathway (AID 743202; active = well fitted activation curve with a large enough effect in the signal ratio in the repeat runs, not every such curve was filed as active; the % refers to the signal ratio). In a few lines:
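HepG2 ARE-bla reporter line, 2,000 cells/well; 5 h preincubation 37 C/5% CO2; compound (DMSO) 16 h 37 C; B/G FRET substrate 2 h RT; fluorescence intensity.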

Assay [11] can be described thus: qHTS assay for small molecule activators of the heat shock response signaling pathway (AID 743210; active = well fitted activation curve with a large enough effect in the signal ratio in the repeat runs, with a control signal flat, not every such curve was filed as active; the % refers to the signal ratio; also: series mostly up to about 63 µM). In short, it runs like this: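 Beta-lactamase reporter read-out: FRET substrate fluorescence after 2.5 h at RT, following 5 h compound treatment at 37 C of HeLa cells carrying HSE-driven bla reporter; quantitative HTS format.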
Assay [12] in a line: qHTS assay to identify aromatase inhibitors - cell viability counter screen (AID 743084).
For assay [13], the target named is Peroxisome proliferator-activated receptor gamma (Homo sapiens) (UniProt P37231). Briefly: qHTS assay to identify small molecule agonists of the peroxisome proliferator-activated receptor gamma (PPARg) signaling pathway (AID 743094; active = well fitted activation curve with a large enough effect in the signal ratio in the repeat runs, not every such curve was filed as active; the % refers to the signal ratio). In a few lines:
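HEK293H PPARg-bla cells, 5 h settle at 37C/5% CO2; compound (DMSO) 17 h, 37C; B/G FRET substrate 1 h RT; fluorescence intensity read-out. qHTS format.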

Assay [14] has as its target Aryl hydrocarbon receptor (Homo sapiens) (UniProt P35869). The experiment in a line: qHTS assay to identify small molecule that activate the aryl hydrocarbon receptor (AhR) signaling pathway (AID 743085).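 Also: HG2L7.5c1 human HepG2 liver cells with stably integrated DRE-driven firefly reporter; series mostly up to about 70 µM; nearly all actives have a fitted effect of over 15% in size.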 In a few lines: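 A multiplexed format paired cell viability (CellTiter-Fluor fluorescence) with AhR-dependent luciferase output (ONE-Glo luminescence) in the same wells of HepG2 DRE-luc cells after 24 h compound exposure at 37C.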

For assay [15], the target named is Estrogen receptor (Homo sapiens) (UniProt P03372). Briefly: qHTS assay to identify small molecule antagonists of the estrogen receptor alpha (ER-alpha) signaling pathway (AID 743069; active = well fitted curve in the direction sought with a large enough effect in the signal ratio in the repeat runs, not every such curve was filed as active; the % refers to the signal ratio). In short, it runs like this: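 Beta-lactamase FRET fluorescence is read after 2 hr at room temperature with LiveBLAzer B/G substrate. Before that, ER-alpha-bla HEK293 cells sit 4 hr after plating, then receive compound plus 17beta-estradiol and incubate 18 hr at 37C.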

Assay [16] shares this target. Briefly: qHTS assay to identify small molecule agonists of the estrogen receptor alpha (ER-alpha) signaling pathway (AID 743075; calls by dose curve;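 also: HEK293 GripTite cells with ER-alpha and UAS-driven beta-lactamase reporter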; also: potency is read from the fitted curve at half-maximal effect).
Assay [17] shares this target. Briefly: qHTS assay to identify small molecule agonists of the estrogen receptor alpha (ER-alpha) signaling pathway using the BG1 cell line (AID 743079). Also: nearly all actives have a fitted effect of over 20% in size. Also: potency is read from the fitted curve at half-maximal effect.
Assay [18] in a line: qHTS assay to identify small molecule antagonists of the estrogen receptor alpha (ER-alpha) signaling pathway using the BG1 cell line (AID 743080; calls by dose curve;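 also: BG1 cells stimulated with 17beta-estradiol alongside compound; series mostly up to about 70 µM; nearly all actives have a fitted effect of over 25% in size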). In short, it runs like this:
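Quantitative HTS on the Tox21 10K library: BG1 cells with endogenous ER-alpha and ERE-luciferase reporter, 17beta-estradiol stimulation, 21.5 h compound exposure, luminescence endpoint with parallel fluorescence cytotoxicity counter-read.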

Chain of Aryl hydrocarbon receptor (Homo sapiens) (P35869 whole entry, looked up): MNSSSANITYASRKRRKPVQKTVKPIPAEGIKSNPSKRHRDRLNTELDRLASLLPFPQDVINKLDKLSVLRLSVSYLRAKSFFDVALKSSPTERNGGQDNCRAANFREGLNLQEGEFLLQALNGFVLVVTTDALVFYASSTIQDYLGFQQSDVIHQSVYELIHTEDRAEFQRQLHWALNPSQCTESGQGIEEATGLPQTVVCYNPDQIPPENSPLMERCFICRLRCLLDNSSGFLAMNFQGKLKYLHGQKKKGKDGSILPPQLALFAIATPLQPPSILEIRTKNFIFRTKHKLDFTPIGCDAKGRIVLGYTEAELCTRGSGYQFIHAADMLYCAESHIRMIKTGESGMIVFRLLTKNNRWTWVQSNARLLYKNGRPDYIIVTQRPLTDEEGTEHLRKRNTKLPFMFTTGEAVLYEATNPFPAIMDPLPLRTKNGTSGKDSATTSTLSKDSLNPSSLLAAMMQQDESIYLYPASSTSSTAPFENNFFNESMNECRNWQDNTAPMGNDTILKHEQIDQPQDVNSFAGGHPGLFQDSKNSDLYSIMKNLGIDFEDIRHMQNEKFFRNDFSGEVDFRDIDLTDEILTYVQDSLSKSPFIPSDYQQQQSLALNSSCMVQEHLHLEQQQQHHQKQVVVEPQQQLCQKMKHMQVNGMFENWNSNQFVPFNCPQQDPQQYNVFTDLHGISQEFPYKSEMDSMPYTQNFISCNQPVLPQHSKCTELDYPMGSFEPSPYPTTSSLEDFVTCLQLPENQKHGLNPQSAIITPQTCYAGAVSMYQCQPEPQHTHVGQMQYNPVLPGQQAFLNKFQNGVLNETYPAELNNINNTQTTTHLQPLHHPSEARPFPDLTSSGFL
Chain of Aromatase (Homo sapiens) (P11511 whole entry, looked up): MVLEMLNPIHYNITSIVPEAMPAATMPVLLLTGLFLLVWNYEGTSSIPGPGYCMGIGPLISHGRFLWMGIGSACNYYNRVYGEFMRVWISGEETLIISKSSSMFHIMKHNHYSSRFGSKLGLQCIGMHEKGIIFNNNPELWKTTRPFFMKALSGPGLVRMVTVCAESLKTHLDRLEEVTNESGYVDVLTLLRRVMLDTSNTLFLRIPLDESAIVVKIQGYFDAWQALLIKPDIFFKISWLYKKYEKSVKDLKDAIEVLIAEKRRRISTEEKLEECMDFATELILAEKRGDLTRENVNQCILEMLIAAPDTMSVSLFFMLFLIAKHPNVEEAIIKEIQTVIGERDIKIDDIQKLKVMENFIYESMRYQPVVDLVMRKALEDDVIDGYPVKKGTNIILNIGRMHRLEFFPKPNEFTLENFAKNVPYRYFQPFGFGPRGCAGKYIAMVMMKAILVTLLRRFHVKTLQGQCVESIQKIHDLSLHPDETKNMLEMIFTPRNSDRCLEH
Chain of Peroxisome proliferator-activated receptor gamma (Homo sapiens) (P37231 whole entry, looked up): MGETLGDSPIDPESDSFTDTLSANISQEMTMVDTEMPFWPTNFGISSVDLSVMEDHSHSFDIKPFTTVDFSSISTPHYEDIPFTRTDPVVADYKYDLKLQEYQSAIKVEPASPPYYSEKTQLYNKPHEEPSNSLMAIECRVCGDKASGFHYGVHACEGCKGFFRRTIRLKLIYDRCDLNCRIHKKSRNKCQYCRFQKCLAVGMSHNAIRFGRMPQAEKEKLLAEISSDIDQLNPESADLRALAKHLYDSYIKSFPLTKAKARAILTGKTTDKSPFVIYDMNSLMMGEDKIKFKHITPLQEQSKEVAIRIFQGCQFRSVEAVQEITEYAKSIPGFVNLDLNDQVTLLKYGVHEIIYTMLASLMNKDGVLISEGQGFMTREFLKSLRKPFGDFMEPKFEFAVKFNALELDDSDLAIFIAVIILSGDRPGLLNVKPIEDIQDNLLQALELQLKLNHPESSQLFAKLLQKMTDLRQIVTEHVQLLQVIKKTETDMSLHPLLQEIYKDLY
Chain of Estrogen receptor (Homo sapiens) (P03372 whole entry, looked up): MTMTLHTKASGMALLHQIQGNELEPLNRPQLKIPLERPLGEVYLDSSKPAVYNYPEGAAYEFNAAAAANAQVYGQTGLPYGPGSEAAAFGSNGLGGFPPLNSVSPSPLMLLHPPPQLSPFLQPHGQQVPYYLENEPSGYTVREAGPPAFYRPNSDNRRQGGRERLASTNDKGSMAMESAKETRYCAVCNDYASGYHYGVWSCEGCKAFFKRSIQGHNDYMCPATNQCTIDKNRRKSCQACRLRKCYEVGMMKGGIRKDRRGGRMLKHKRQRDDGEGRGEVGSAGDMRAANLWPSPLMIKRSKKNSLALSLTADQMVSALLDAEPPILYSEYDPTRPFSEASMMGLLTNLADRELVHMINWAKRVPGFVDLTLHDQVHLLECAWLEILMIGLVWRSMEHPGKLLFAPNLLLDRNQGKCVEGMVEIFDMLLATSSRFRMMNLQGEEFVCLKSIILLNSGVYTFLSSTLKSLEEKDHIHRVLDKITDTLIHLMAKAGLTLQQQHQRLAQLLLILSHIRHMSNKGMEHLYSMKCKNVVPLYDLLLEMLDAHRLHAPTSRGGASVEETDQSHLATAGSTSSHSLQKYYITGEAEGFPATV

Take `COc1cc2c(cc1OC)-c1cc3ccc(OC)c(OC)c3c[n+]1CC2`: the Potency entry in assay [1], in [4] and in assay [5] was “inactive” throughout. The molecule was called inactive in [2], in assay [3], in assay [6], in assay [7], in assay [8] and in assay [9].
As to `C=CN1CCCCCC1=O`, the Potency entry in assay [1], in assay [4] and in [10] was “inactive” throughout. In addition, the result in [2], in assay [6], in assay [7], in [8] and in assay [11] was inactive.
Regarding `CC[N+](CC)(CC(=O)Nc1c(C)cccc1C)Cc1ccccc1` (tested in a mixture with another compound), the Potency entry in [1], in assay [12], in assay [4], in assay [13], in [5] and in [10] was “inactive” each time. The molecule was called inactive in [2], in assay [3], in [6], in assay [7], in assay [8] and in assay [9].
As to `COc1cccc(OC)c1C(=O)N[C@@H]1C(=O)N2[C@@H]1SC(C)(C)[C@@H]2C(=O)O`, the Potency result in assay [1], in assay [14], in assay [4] and in assay [13] was “inactive” each time. Also, the molecule was called inactive in assay [2], in assay [3], in assay [6], in assay [7], in assay [8] and in assay [9].
For `NCCCC[C@H](N[C@@H](CCc1ccccc1)C(=O)O)C(=O)N1CCC[C@H]1C(=O)O`, the Potency entry in assay [1], in [12], in assay [14], in assay [4], in assay [13] and in assay [5] was “inactive” each time. For the same molecule, the Potency result in [10] was “inactive”. For the same molecule, the call in assay [2], in assay [3], in [6], in [8] and in assay [9] was inactive.
Regarding `CO[C@@]1(NC(=O)C(C(=O)O)c2ccc(O)cc2)C(=O)N2C(C(=O)O)=C(CSc3nnnn3C)CO[C@@H]21` (some centres undefined), the Potency result in assay [15], in assay [1], in [16], in [17], in assay [18] and in assay [12] was “inactive” throughout. Besides, the Potency result in [14], in assay [4], in assay [13] and in [10] was “inactive” throughout. Also, the molecule was classed as inactive in assay [3], in [6], in [7], in [8], in [11] and in [9].
As to `CN(C)CCCCCCN(C)C`, the result in assay [6], in assay [7], in [8], in [11] and in [9] was inactive. For the same molecule, in assay [10], the Potency entry was “inactive”.
In the case of `CCOCC(C)O` (centres undefined), the Potency result in assay [15], in assay [1], in [16], in assay [17], in assay [18] and in assay [12] was “inactive” in each case. Besides, the Potency entry in assay [14], in [13], in [5] and in assay [10] was “inactive” throughout. Also, the outcome in assay [2], in assay [3], in [6], in [7], in [8] and in assay [11] was inactive. Also, in [9], the molecule was called inactive.
For the molecule `O=C(O)CCCC[P+](c1ccccc1)(c1ccccc1)c1ccccc1`, the Potency result in [5] and in [10] was “inactive” throughout. In addition, the outcome in [6], in [7], in assay [8], in [11] and in assay [9] was inactive.
With `CC1=NS(=O)(=O)c2cc(Cl)ccc2N1`, the Potency result in assay [15], in [16], in assay [17], in assay [18], in [12] and in assay [14] was “inactive” throughout. Moreover, the Potency entry in [4], in assay [13] and in assay [10] was “inactive” in each case. For the same molecule, the result in assay [2], in assay [3], in assay [6], in [7], in assay [8] and in [11] was inactive. In addition, in assay [9], the result was inactive.
Consider `CCCO[Si](OCCC)(OCCC)OCCC`, for which the Potency entry in assay [15], in [1], in assay [16], in [17], in [18] and in [12] was “inactive” in each case. Besides, the Potency entry in [14] and in [4] was “inactive” in each case. The result in assay [2], in assay [3], in assay [6], in [8], in [11] and in assay [9] was inactive.
As for `Cc1onc(-c2c(Cl)cccc2Cl)c1C(=O)Cl`, the molecule was called inactive in [6], in assay [8], in [11] and in assay [9]. Moreover, in [10], the Potency entry was “inactive”.
On to `CCNC(=O)[C@@H]1CCCN1C(=O)[C@H](CCCN=C(N)N)NC(=O)[C@H](CC(C)C)NC(=O)CNC(=O)[C@H](Cc1ccc(O)cc1)NC(=O)[C@H](CO)NC(=O)[C@H](Cc1c[nH]c2ccccc12)NC(=O)[C@H](Cc1cnc[nH]1)NC(=O)[C@@H]1CCC(=O)N1` ([pGlu]HWSYGLRP-NHEt), for which the Potency result in [5] is “inactive”. Further, the molecule was classed as inactive in [6], in assay [7], in assay [8], in [11] and in assay [9].
`C[C@H]1[C@H](NC(=O)/C(=N/OC(C)(C)C(=O)O)c2csc(N)n2)C(=O)N1S(=O)(=O)O` (stereo in doubt): the Potency entry in [1], in assay [12], in assay [14], in [4] and in [10] was “inactive” in each case. In addition, the call in assay [2], in assay [3], in [6], in assay [7], in [8] and in assay [11] was inactive. In assay [9], the outcome was inactive.
On to `CC(C)[C@H]1CC[C@@H](C)CC1=O`, for which the Potency entry in assay [1], in [12], in assay [14], in assay [4] and in [13] was “inactive” each time. In addition, the molecule was called inactive in assay [2], in assay [3], in assay [6], in assay [8], in assay [11] and in assay [9].
As for `CC(C)COC(=O)c1ccc(N)cc1`, the Potency entry in assay [15], in assay [1], in [12], in assay [4], in assay [5] and in [10] was “inactive” throughout. The Potency in assay [16] was 26.8 µM [activator] (active); in assay [17], 26.6 µM (active). In addition, the molecule was classed as inactive in assay [2], in assay [3], in assay [6], in assay [7], in assay [8] and in assay [11]. The molecule was called inactive in [9].
As to `COCCOCC(OC)OC`, the Potency result in [5] was “inactive”. The outcome in assay [6], in [7], in assay [8], in [11] and in assay [9] was inactive.
Consider `Cc1nc(C2CCCCC2)c(-c2ccc(S(N)(=O)=O)c(F)c2)o1`, for which the molecule was classed as inactive in assay [6], in assay [7], in assay [8], in assay [11] and in assay [9].
Regarding `O=[N+]([O-])c1cncn1CCN1CCOCC1`, the Potency result in assay [5] and in assay [10] was “inactive” in each case. The outcome in assay [6], in [7], in assay [8], in assay [11] and in assay [9] was inactive.
For `CCCCCCCCCC[N+](C)(C)[O-]`, the Potency entry in assay [15], in assay [1], in [16], in [17], in [18] and in assay [12] was “inactive” each time. In addition, the Potency entry in assay [14] and in [4] was “inactive” each time. Also, the result in assay [2], in assay [3], in [6], in assay [7], in assay [8] and in assay [11] was inactive. Further, the result in [9] was inactive.
